Assay [1] in a line: Wnt pathway potentiators raising nuclear beta-catenin – imaging, WNT3A-conditioned medium, mouse C2C12, NPC library, primary screen (AID 1117326; in the data active = nuclear beta-catenin stimulation mostly above about 4.2%, no sharp cut-off; inactive = mostly below about 10%). Conditions: stronger effect = higher value.
Assay [2] is described as follows: stimulators of insulin release from INS-1E, primary screen, cell-based, 5 mM glucose, NPC library (AID 1117329;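 active = compound raises insulin release from rat beta cells at 5 mM glucose, no numeric limit stated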). Particulars: rat INS-1E insulin secretion, at 10 µM, stronger effect = higher value.
A short description of assay [3]: growth inhibition of GSK3B-pretreated HCT116 cells – cell-based, CellTiter-Glo, 0.2 to 20 µM (AID 1117336;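 active = compounds lowering colon cancer cell viability after pretreatment blocking the GSK3B kinase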). Conditions: HCT116 viability after GSK3B inhibitor, at 20 µM, stronger effect = higher value. In general terms: Cellular ATP, detected with luciferase, serves as a proxy for viable cell number.
Assay [4] is described as follows: inhibition of endothelial tube formation, primary screen, imaging, VEGF stimulated, CD31 staining, tube area, NPC library (AID 1117340;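 active = compound that reduces growth-factor-driven endothelial tube area in a mixed cell culture, no cutoff stated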). Particulars: VEGF-stimulated ADSC/ECFC co-culture, at 10 µM, stronger effect = higher value.
The nature of assay [5]: GLP1 release stimulators, primary, NCI-H716, NPC library (AID 1117341;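 active = compound raises GLP1 secretion from the human gut endocrine cells, with no numeric limit stated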). Particulars: NCI-H716 cells, at 10 µM, stronger effect = higher value.
A short description of assay [6]: HCT116 colon cancer cell growth inhibition, primary screen, CellTiter-Glo luminescence, NPC library (AID 1117342;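 active = compounds that lower survival of HCT116 colon cancer cells in the luminescence readout, no numeric limit stated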). Particulars: at 20 µM (top of the series).
Assay [7] is described as follows: reduced SW480 viability measured with CellTiter-Glo, NPC library, primary (AID 1117343;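 active = compounds that lower viability of the colon cancer cells in the luminescence readout, with no numeric limit stated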). Conditions: CellTiter-Glo luminescence; at 20 µM (top of the series) unless noted.
The nature of assay [8]: NPC library primary testing for decreased DLD-1 cell viability via CellTiter-Glo (AID 1117346;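 active = compounds that lower survival of DLD-1 colon cancer cells in the luminescence readout, no cutoff given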). Conditions: DLD-1 viability, CellTiter-Glo luminescence; at 20 µM (top of the series).
Assay [9] is described as follows: viability loss in pontine glioma line – cell-based, SU-DIPG-IV, MIPE4.0, CellTiter-Glo, qHTS, dose response (AID 1347063; cut-off not given, nearly all actives have AC50 up to about 30 µM;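 note: compound exposure lasted 48 hours before the viability readout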). Conditions: CellTiter-Glo ATP luminescence.
Assay [10] is described as follows: viability loss in pontine glioma line – cell-based, JHH-DIPG-1, MIPE4.0, CellTiter-Glo, qHTS, dose response (AID 1347062; cut-off not given, nearly all actives have AC50 up to about 27 µM). Conditions: JHH-DIPG-1 viability, CellTiter-Glo ATP luminescence.
Assay [11] can be described thus: viability loss in pontine glioma line – cell-based, SU-DIPG-XXV, MIPE5.0, CellTiter-Glo, qHTS, dose response (AID 1347065; cut-off not given, nearly all actives have AC50 up to about 26 µM;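 note: cells exposed to compound for 48 hours before ATP readout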). Particulars: CellTiter-Glo ATP luminescence.
Assay [12] in a line: growth inhibition of DIPG cells – cell-based, MIPE4.0 library, CellTiter-Glo luminescence, qHTS (AID 1347066; cut-off not given, nearly all actives have AC50 up to about 30 µM;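 note: cells exposed to compound for 48 hours before readout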). Particulars: SU-DIPG-VI viability, CellTiter-Glo ATP luminescence.
Assay [13] is described as follows: viability loss with induced miR-34 in A549 – imaging, A549 dox-inducible miR-34, nuclei and caspase counts, primary screen (AID 1347080;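 active = compounds whose cell count with miR-34 switched on is under 0.7 times the count with it off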). Particulars: A549 miR-34 inducible, Hoechst nuclei count, 48 h.
A short description of assay [14]: MELAS cybrid and Rieske KO viability enhancers – cell-based, MELAS cybrids, Rieske KO mouse fibroblasts, CellTiter-Glo, primary screen (AID 1508586;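 active = mean z-score across replicates of 1.96 or higher in either the MELAS or the Rieske mutant cell line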;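 note: z relative to plate mean and SD of compound and empty wells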). Conditions: low glucose.
Assay [15] is described as follows: JHH-DIPG-1 glioma cell viability, MIPE5.0 library, CellTiter-Glo luminescence, qHTS (AID 1347067; cut-off not given, nearly all actives have AC50 up to about 26 µM;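 note: cells exposed to compound for 48 hours before readout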). Conditions: JHH-DIPG-1 glioma viability, CellTiter-Glo ATP luminescence.
Assay [16] can be described thus: growth inhibition of DIPG cells – cell-based, MIPE5.0 library, qHTS (AID 1347068; cut-off not given, nearly all actives have IC50 up to about 30 µM). Conditions: SU-DIPG-XXV viability. Background: In qHTS, concentration-response curves come from the screen itself.
Assay [17] is described as follows: drug combination growth inhibition, ovarian cancer – cell-based, oncology-focused library, rucaparib conditional, profiling panel (AID 1508598). Particulars: patient-derived ovarian cancer cells, CellTiter-Glo viability, 144 h, stronger effect = lower value.
[18] abbreviates: stronger effect = lower value, cell number ratio, induced over uninduced.
Setting [19] is: measured here: relative caspase fold change +Dox/-Dox.
[20] abbreviates: measured here: total cells with miR-34 induction, stronger effect = lower value.
The mark [21] stands for this setting: measured here: total cells without miR-34 induction.
[22] abbreviates: MELAS cybrid survival, CellTiter-Glo 48 h, stronger effect = higher value.
The mark [23] stands for this setting: Rieske KO mouse fibroblast survival, CellTiter-Glo 72 h.

Records with an inconclusive call do not appear. Activity calls are given as the source filed them.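 Rule for the calls, unless noted: active = normalized viability below 100% at a tested concentration; inactive = the rest.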

Broadly, the AC50 is the midpoint of the concentration-response curve, whichever way the signal moves. Usually viability stands for a read-out of living cells in per cent, often relative to untreated cells.

On to `Clc1ccc(C(Cn2ccnc2)OCc2ccc(Sc3ccccc3)cc2)c(Cl)c1` (stereo not drawn), for which the nuclear beta-catenin stimulation in assay [1] (at 10 µM) is 8.8% (inactive); in [1] (stimulation, at 2 µM) it was 0%. Also, in assay [2], the insulin secretion stimulation is 6.2% (inactive). Moreover, the viability decrease in assay [3] is 110% (active). For the same molecule, the tube area decrease in [4] is 110% (active). Also, the GLP1 secretion stimulation in assay [5] was 16% (inactive). The inhibition of viability in assay [6] was 112% (active). Moreover, the viability decrease (inhibition) is 132% (active) in assay [7] and 101% (active) in [8]. Besides, the AC50 in assay [9] is 16.6 µM (active).
As to `O=C(O)c1ccc(-n2nc(-c3ccccc3O)nc2-c2ccccc2O)cc1`, the nuclear beta-catenin stimulation is 28.8% (inactive) in [1] (at 10 µM) and -2.6% in [1] (stimulation, at 2 µM). Also, the insulin secretion stimulation in [2] is 0.8% (inactive). Besides, the viability decrease in assay [3] was 112% (active). Also, the tube area decrease in [4] is 102% (active). In addition, the GLP1 secretion stimulation in assay [5] was 7.6% (inactive). In addition, the inhibition of viability in [6] is 112% (active). Also, the viability decrease (inhibition) in assay [7] was 130% (active); in [8], 93.6% (active). Moreover, in [10], the call was inactive. The concentration at half-maximal activity (AC50) in assay [11] is 20.9 µM (active); in assay [12], 23.5 µM (active). For the same molecule, the fold change was 0.936 (inactive) in assay [13] (setting [18]) and 1.1 in assay [13] (setting [19]). The cell count was 4300 in assay [13] (setting [20]) and 4600 in assay [13] (setting [21]). Also, the z-score in assay [14] (setting [22]) was -0.00061 (inactive); in [14] (setting [23]), -0.754.
Regarding `CC1(C)CCC(C)(C)c2cc(NC(=O)c3ccc(C(=O)O)cc3)ccc21`, the nuclear beta-catenin stimulation is 8% (inactive) in assay [1] (at 10 µM) and 8.5% in assay [1] (stimulation, at 2 µM). Also, the insulin secretion stimulation in assay [2] is -0.4% (inactive). Besides, the viability decrease in [3] was 77.6% (active). Also, the tube area decrease in assay [4] was 5.5% (inactive). Besides, in assay [5], the GLP1 secretion stimulation is 4% (inactive). For the same molecule, in assay [6], the inhibition of viability is 69.7% (active). In addition, the results for the viability decrease (inhibition) in [7] and in [8] were 47.9% (inactive) and 43.1% (inactive), respectively. In addition, the outcome in [10], in assay [11], in assay [12], in [15] and in assay [16] was inactive. In addition, the fold change in assay [13] (setting [18]) is 0.901 (inactive); in assay [13] (setting [19]), 0.365. Also, the cell count was found to be 8210 in [13] (setting [20]) and 9110 in assay [13] (setting [21]). Also, the z-score in assay [14] (setting [22]) is 0.242 (inactive); in assay [14] (setting [23]) it was -0.199.
As for `COc1nc(N)nc2c1ncn2[C@@H]1O[C@H](CO)[C@@H](O)[C@@H]1O`, the nuclear beta-catenin stimulation in [1] (at 10 µM) is 2.7% (inactive); in assay [1] (stimulation, at 2 µM), 0.8%. Further, the insulin secretion stimulation in [2] was -1.9% (inactive). Further, the viability decrease in assay [3] is -1.5% (inactive). Moreover, the tube area decrease in assay [4] is 5.7% (inactive). Also, the GLP1 secretion stimulation in [5] was 0.9% (inactive). Also, in assay [6], the inhibition of viability was -1.43% (inactive). The results for the viability decrease (inhibition) in assay [7] and in assay [8] were -15.5% (inactive) and -11.9% (inactive), respectively. In addition, the molecule was called inactive in assay [10], in [9] and in [12]. The z-score in [14] (setting [22]) is 0.551 (inactive); in assay [14] (setting [23]) it was 0.487. Also, the viability in assay [17] (at 0.000305 µM, OCI-C5x cells, with rucaparib 10 µM, 100% = cells with rucaparib alone) is 129% (inactive); in [17] (at 0.000305 µM, OCI-C5x cells, without rucaparib), 109% (inactive); in [17] (at 0.000305 µM, OCI-P5x cells, with rucaparib 20 µM, 100% = cells with rucaparib alone), 104% (inactive); in assay [17] (at 0.000305 µM, OCI-P5x cells, without rucaparib), 107% (inactive); in assay [17] (at 0.00122 µM, OCI-C5x cells, with rucaparib 10 µM, 100% = cells with rucaparib alone), 114% (inactive); in assay [17] (at 0.00122 µM, OCI-C5x cells, without rucaparib), 106% (inactive). The viability was 101% (inactive) in assay [17] (at 0.00122 µM, OCI-P5x cells, with rucaparib 20 µM, 100% = cells with rucaparib alone); 105% (inactive) in [17] (at 0.00122 µM, OCI-P5x cells, without rucaparib); 108% (inactive) in [17] (at 0.00488 µM, OCI-C5x cells, with rucaparib 10 µM, 100% = cells with rucaparib alone); 98% (active) in assay [17] (at 0.00488 µM, OCI-C5x cells, without rucaparib); 101% (inactive) in [17] (at 0.00488 µM, OCI-P5x cells, with rucaparib 20 µM, 100% = cells with rucaparib alone); 97.2% (active) in assay [17] (at 0.00488 µM, OCI-P5x cells, without rucaparib). The viability in assay [17] (at 0.0195 µM, OCI-C5x cells, with rucaparib 10 µM, 100% = cells with rucaparib alone) was 112% (inactive); in assay [17] (at 0.0195 µM, OCI-C5x cells, without rucaparib), 96.1% (active); in assay [17] (at 0.0195 µM, OCI-P5x cells, with rucaparib 20 µM, 100% = cells with rucaparib alone), 94% (active); in assay [17] (at 0.0195 µM, OCI-P5x cells, without rucaparib) it was 102% (inactive).

These data come from PubChem BioAssay.
